This note sets out measurements from PubChem BioAssay (NCI).

Compounds without any hit were thinned out: in the full panel of roughly 83,000, 20% have a hit.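 Single-concentration screen, 48 h exposure, 96-well plates. Endpoint: percent growth. Below 10 = active.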 The source made the active and inactive calls.

The first test relates to RXF 393 renal. Kind of test: NCI-60 one-dose screen, 48 h (100 = growth as untreated, 0 = no growth, -100 = all killed). As to conditions: 10 µM unless noted.
In the case of `FC(F)(F)c1cc(CNc2ncc(Br)c(Cl)n2)cc(C(F)(F)F)c1`, the growth is 86% (inactive).

As for `O=C1C(OCCOc2ccccc2)=C(OCCOc2ccccc2)C(=O)c2ccccc21`, the growth was 79.4% (inactive).

Consider `CC(=O)Nc1ccccc1-c1n[nH]c(=O)[nH]c1=O`, for which the growth was 96.6% (inactive).

`COc1cccc(Nc2nc(NCCO)c3ccccc3n2)c1`: the growth is 70.7% (inactive).

For the compound `O=c1[nH]c(-c2ccccn2)nc2sc3c(c12)CCCCCC3`, the growth was 50.7% (inactive).

Consider `CC(=O)Nc1ccc(Sc2ccc([N+](=O)[O-])o2)cc1`, for which the growth was -57.1% (active).

Consider `FC(F)(F)c1ccc2c(c1)n1cnnc1c1nncn21`, for which the growth was 104% (inactive).

Turning to `CC(C)OC1=C(Cl)C(=O)c2ccccc2C1=O`, the growth was 99.6% (inactive).

Turning to `CCOC(=O)C(CC(c1ccccc1)N1CCCCC1)[N+](=O)[O-]` (stereo not given), the growth was 100% (inactive).

For `CC[Si](CC)(CC)OC1[C@@H](O[Si](CC)(CC)CC)[C@@H](CNC(=O)NC)O[C@H]1n1cnc2c(NC(=O)Nc3ccccc3)ncnc21` (stereo not given in full), the growth was 116% (inactive).

Take `Cc1ccc2nc(NC(=O)CSC(=S)N3CCN(C)CC3)sc2c1`: the growth is 105% (inactive).

As to `CCCOC(=O)c1ccc2c(c1)[N+](=O)C(C(=O)c1ccccc1)=C(C(F)(F)F)[N+]2=O`, the growth was -93.2% (active).

As for `CCOC(=O)C1=C(C)N2C(=NC3=C(CCCC/C3=C\c3ccccc3)C2c2ccccc2)S1` (stereo not given), the growth was 88.3% (inactive).

Turning to `Nc1c(Br)cc(Br)cc1-c1n[nH]c(=O)[nH]c1=O`, the growth is 103% (inactive).

In the case of `CC(C)(C)[Si](C)(C)OC1[C@@H](CNC(=O)NC(=O)CCl)O[C@@H](n2cnc3c(N)ncnc32)[C@H]1O[Si](C)(C)C(C)(C)C` (stereo not given in full), the growth is -13.3% (active).

On to `O=c1[nH]c(-c2ccncc2)nc2sc3c(c12)CCCCCC3`, for which the growth is -1.71% (active).

Another test concerns SF-268 CNS. The description is as above. As to conditions: 10 µM unless noted.
As for `O=C(NCc1ccco1)C1CCN(S(=O)(=O)c2ccc(Cl)cc2)CC1`, the growth is 37.1% (inactive).

Turning to `C(=C\c1ccccc1)/CN1CCN(C(c2ccccc2)c2ccccc2)CC1`, the growth is 98.5% (inactive).

As to `O=C(Nc1nc2ccccc2[nH]1)C(=O)Nc1nc2ccccc2[nH]1`, the growth was 102% (inactive).

With `Brc1ccccc1Nc1ccc2nnc(-c3ccncc3)n2n1`, the growth was 99.4% (inactive).

Turning to `COC(=O)[C@@H]1CCCN1C(=O)[C@@H]1CCCN1C(=O)[C@@H](Cc1c[nH]c2ccccc12)NC(=S)Nc1cc(C(F)(F)F)cc(C(F)(F)F)c1`, the growth was 58% (inactive).

`COc1ccc(C2OCC(C)(C)CO2)cc1OC`: the growth was 101% (inactive).

Take `O=c1[nH]c(=S)[nH]c(=O)n1Cc1cccc2ccccc12`: the growth is 107% (inactive).

Turning to `C=CC(=O)N1CC2(CCC(n3nc(-c4ccc(Oc5ccccc5)cc4)c4c(N)ncnc43)CC2)C1`, the growth is -81.1% (active).

As for `Cc1nc(NC(=O)COc2cccc(/C=C3\COc4ccccc4C3=O)c2)sc1C`, the growth is -63.3% (active).

As for `Cc1ccc(N=c2nc3sc4c(C)ccc(C)c4n3c(N)c2C#N)cc1`, the growth is 92.6% (inactive).

In the case of `CN1CCN(c2nc(-c3ccncc3)nc3sc4c(c23)CCCCCC4)CC1`, the growth was 61.2% (inactive).

For `Nc1ccccc1-c1n[nH]c(=O)[nH]c1=O`, the growth is 114% (inactive).

As to `CCOC(=O)C1=C(C)N2C(=NC3=C(CCCC/C3=C\c3cc(OC)c(OC)c(OC)c3)C2c2cc(OC)c(OC)c(OC)c2)S1` (stereo not given), the growth was 80.6% (inactive).

Turning to `Cc1cc(=O)[nH]n1-c1cc(Cl)ccc1N`, the growth was 116% (inactive).

In the case of `COCCOC1=C(Cl)C(=O)c2ccccc2C1=O`, the growth is 24.1% (inactive).

On to `Cc1nn2c(-c3nc4ccc(Cl)cc4[nH]3)c(-c3ccc(F)cc3)nc2s1`, for which the growth is 101% (inactive).

Take `Oc1ccc(Cl)cc1CNc1nc2ccccc2[nH]1`: the growth was -39.7% (active).

In the case of `CN([N-]C(=O)CC(=O)[N-]N(C)C(=S)c1ccccc1)C(=S)c1ccccc1.[Cu+2]`, the growth is -67.3% (active).

On to `COc1ccc(-c2nc3sc(C)nn3c2-c2nc3cc(C)c(C)cc3[nH]2)cc1`, for which the growth is 101% (inactive).

On to `Cc1ccc2c(c1)c(Sc1ccc(C(=O)NO)cc1)c1n2CN(C)CC1`, for which the growth was 1.67% (active).

`FC(F)(F)c1cc(CNc2ncc(Br)c(Cl)n2)cc(C(F)(F)F)c1`: the growth was 102% (inactive).

In the case of `O=C1C(OCCOc2ccccc2)=C(OCCOc2ccccc2)C(=O)c2ccccc21`, the growth is 77.2% (inactive).

For `CC(=O)Nc1ccccc1-c1n[nH]c(=O)[nH]c1=O`, the growth is 105% (inactive).

On to `N#Cc1ccc(C(F)(F)F)nc1N1CCC(C(=O)Nc2ccc(Cl)cc2)CC1`, for which the growth was 89% (inactive).

For the compound `COc1cccc(Nc2nc(NCCO)c3ccccc3n2)c1`, the growth is 72.5% (inactive).

As for `O=c1[nH]c(-c2ccccn2)nc2sc3c(c12)CCCCCC3`, the growth is 40.6% (inactive).

For `CC(=O)Nc1ccc(Sc2ccc([N+](=O)[O-])o2)cc1`, the growth was 54.5% (inactive).

On to `CN1CCc2c(c3ccccc3c3ccccc23)C1`, for which the growth is 39.1% (inactive).

Turning to `FC(F)(F)c1ccc2c(c1)n1cnnc1c1nncn21`, the growth was 117% (inactive).

For the compound `CC(C)OC1=C(Cl)C(=O)c2ccccc2C1=O`, the growth is 93.5% (inactive).

As for `CCOC(=O)C(CC(c1ccccc1)N1CCCCC1)[N+](=O)[O-]` (stereo not given), the growth was 93% (inactive).

Regarding `CC[Si](CC)(CC)OC1[C@@H](O[Si](CC)(CC)CC)[C@@H](CNC(=O)NC)O[C@H]1n1cnc2c(NC(=O)Nc3ccccc3)ncnc21` (stereo not given in full), the growth was 67.5% (inactive).

On to `Cc1ccc2nc(NC(=O)CSC(=S)N3CCN(C)CC3)sc2c1`, for which the growth was 112% (inactive).

For the compound `CCCOC(=O)c1ccc2c(c1)[N+](=O)C(C(=O)c1ccccc1)=C(C(F)(F)F)[N+]2=O`, the growth is -81.4% (active).

As for `CCOC(=O)C1=C(C)N2C(=NC3=C(CCCC/C3=C\c3ccccc3)C2c2ccccc2)S1` (stereo not given), the growth was 99.2% (inactive).

As to `Nc1c(Br)cc(Br)cc1-c1n[nH]c(=O)[nH]c1=O`, the growth is 104% (inactive).

For `c1ccc(-c2nc(N3CCOCC3)c3c4c(sc3n2)CCCCCC4)nc1`, the growth is 74.1% (inactive).

For the compound `CC(C)(C)[Si](C)(C)OC1[C@@H](CNC(=O)NC(=O)CCl)O[C@@H](n2cnc3c(N)ncnc32)[C@H]1O[Si](C)(C)C(C)(C)C` (stereo not given in full), the growth is -76.6% (active).

`O=c1[nH]c(-c2ccncc2)nc2sc3c(c12)CCCCCC3`: the growth was 83.5% (inactive).
